# Experiments:
# Experiment in all cases: PBM binding z-score (relative to random genomic background probes); higher = stronger binding; sequences stand for … in GC…GCGATTGACAGCGTAGAATGAAGG
# [1] = tested on: RARb homodimer (NR concentration 270 nM)
# How it was run: (§1)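 The probes on custom Agilent 4×180K protein-binding microarrays were double-stranded, with 34-nt variable regions bearing direct-repeat seeds, single-nucleotide variants, half-site ablations and random human genomic background sequences. Incubation lasted 1 h with ligand-free nuclear receptor dimers in PBS pH 7.4, 2% milk, 0.02% Triton X-100, 1 mM DTT, 0.2 mg/mL BSA and 0.4 mg/ml salmon testes DNA. Antibodies against each partner (one per run) detected bound dimers, and fluorescence scans were regression-normalized. Binding z-scores take the random background probes as reference.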
# [2] = tested on: RARg:RXRa (NR concentration 270 nM, RXRa partner concentration 90 nM)
# How it was run: as §1
# [3] = tested on: RARg homodimer (NR concentration 270 nM)
# How it was run: as §1
# [4] = tested on: RXRa DBDmut IVT, anti-RXR (DBD mutation: RXRa K156A/R161A, NR concentration 90 nM)
# How it was run: as §1
# [5] = tested on: RXRa homodimer (NR concentration 180 nM)
# How it was run: as §1
# [6] = tested on: THRa:RXRa (NR concentration 90 nM, RXRa partner concentration 90 nM)
# How it was run: as §1
# [7] = tested on: THRa homodimer (NR concentration 90 nM)
# How it was run: as §1
# [8] = tested on: VDR homodimer (NR concentration 270 nM)
# How it was run: as §1
Sequence,PBM binding z-score [1],PBM binding z-score [2],PBM binding z-score [3],PBM binding z-score [4],PBM binding z-score [5],PBM binding z-score [6],PBM binding z-score [7],PBM binding z-score [8]
ATCGAAAGGTCGAGGTGAGTTTAGAGAAAGGGAA,3.07,4.88,4.68,1.24,4.47,3.01,0.695,2.21
CCTACTGGGCCATCAGGTCATTGCTATCAACGTT,2.55,2.04,1.77,0.254,1.37,3.24,2.94,1.62
ACTTACGGATCAACGAGGTTATAGCACGCGTATA,0.98,0.642,0.684,0.778,1.46,1.83,0.943,1.39
ATCTCTAGGTAACCAAGTTCAGTCAATGCCGAAC,2,1.22,1.21,1.27,0.744,1.86,1.06,3.43
CCTAGTTGGTCAGGAGGTTACACACCGGATATGA,1.49,1.67,1.33,0.179,1.3,1.03,0.918,0.702
TAGCCTAGGTCATGCGGGCCAGTATCGTGTCGGC,2.77,4.03,4.3,0.371,3.1,2.88,1.17,0.528
ATACCAAGGTGAGCGTGAGGTCGTTGATACTAAC,2,2.92,1.6,0.221,2.01,3.8,2.51,2.3
CCTGCAAGGTCAATGGTCAGCTAAAGCAGCTCGC,3.65,5.83,5.9,3.75,5.35,3.77,1.8,2.45
TTACCAAGGTGAAGGTCGTTGCTCCCTCTGTAGA,2.04,1.25,1.15,0.573,1.59,2.37,1.06,1.43
CGAACTAGGTCAGAACAGGACCGTGAAGGATGAT,1.66,2.43,3.01,0.494,1.17,1.56,-0.264,-0.342
AGTAAAAGTTCAGGACGAGGTAACGTAAAGCACG,2.91,4.29,4.25,2.76,2.3,3.78,2.01,1.89
GCGAGCAGGCCATTTGGGTCACTCAATGACGGGC,1.96,1.09,1.37,0.115,0.824,1.85,0.687,0.921
AGTCAAAGTTCATCTAGGTAACGCAAGATATGCT,3.95,5.4,6.01,4.76,4.57,3.08,0.274,5.06
CCTCGAAGGACAACAGGAGGTCAGAGCTGCCAGA,3.42,3.4,3.28,0.237,1.89,2.58,0.731,0.641
CAAATTAGGTCAAGGTCAAAGTCGGTTTGTGCCA,5.11,6.43,7,3.32,6.65,4.42,4.59,4.95
TCTGCTAGGTCAGTTGGTCCGCTAACGAGCTGCC,2.05,1.98,2.93,0.518,0.727,0.962,-0.188,-0.485
ATAGACAGGTGAGTGAAGGTAACTCAGCTGGACG,0.264,0.515,0.582,-0.459,0.665,1.68,-0.333,-0.359
GCGACTGGGGAAAAGCAGGTTACCATAAGGTTGG,0.416,-0.0185,-0.445,-0.805,0.275,1.25,0.0418,-0.6
ATCTCTAAGTAACAAGTTCAGTGAAAGAGAGGAC,1.84,0.884,1.24,1.06,0.744,0.981,0.691,2.61

Sequence,PBM binding z-score [1],PBM binding z-score [2],PBM binding z-score [3],PBM binding z-score [4],PBM binding z-score [5],PBM binding z-score [6],PBM binding z-score [7],PBM binding z-score [8]
CCTTACGGGGCAAGGTTATAGCACGGGTGGTACG,0.994,1.01,1.11,-1.2,1.08,0.828,-0.345,0.2
TCGAGTAGGTTTGTCGGGGCATTCAGCCAACATA,0.429,-0.206,-0.592,0.805,-0.149,0.462,0.392,0.461
CATACTAGGTCACAGAGGTCAAAGTCCGTGCGTA,5.73,7.31,7.56,3.27,7.91,4.72,3.18,6.84
ATATGTAGGGTATCGGGTCATTCAGTTTGCGCAT,2.99,2.43,1.97,1.43,2.76,3.07,2.69,3.81
GTACCATGGTGAATAGGTCGTTGATGAGTAGGCG,0.603,0.323,0.274,-0.264,0.592,0.133,-0.299,0.21
TCTTGTAGATCAAAAGGAGGTTAAGAAAGATCGA,0.201,0.79,0.0979,0.622,1.17,1.09,-0.613,0.16
CCTAGTAGGCCAGGGTCACTCAAGCATTTCGCTT,3.03,3.04,2.56,0.104,3.3,2.94,1.18,1.6
AATACAGGGTCATTGTAGGCCAGAGTACGCACAG,3.31,5.16,4.36,4.12,6.15,4.59,0.994,3.75
CCTACTGGGCCAAGGCCATTGATCAGTCAAAGCA,0.497,-0.179,-0.0334,-1.15,-0.715,0.101,-0.288,-0.406
CAAACTAGGTCACGAAAGGTCAAGGTCGAATGAC,6.07,7.93,8.86,2.21,8,5.14,3.71,4.2
ACTCGGAGGACAAAGGACAGAGCTACGCCAGTGA,1.11,1,1.64,0.398,0.0489,0.569,-0.18,-0.184
TGTCAAAGTTCAAAGGCAACGTAAGTATCCACAC,3.66,5.59,5.84,4.29,5.06,2.12,-0.708,4.02
TGAATGAGGTTATAAGATAAGGGAACGTTGCAAA,0.00548,1.36,1.01,0.619,1.79,1.68,0.04,0.0331
GCTTACGGGTCACAGGTTATAGCATGAATAGAAT,2.95,5.09,4.66,2.03,5.84,2.86,0.315,0.608
CCTAGTTGGTCAAGGTCACCCACGCTATAGGTAC,4.38,4.42,4.75,1.81,4.47,4.22,4.66,4.05
ACTAGCAGGCCAAGGGTCAGTCAAGATTAGTCCG,3.52,3.02,2.76,0.119,2.52,1.75,-0.147,0.29
ACTAGTTGGTCAGCTGAGGTCACACAGAATTCGG,4.54,4.18,4.44,1.41,4.19,5.12,5.11,3.47
CAGCCTAGGTCAGGGCCAGCATAGGAGGAACGTT,2.41,2.93,3.78,-0.352,1.57,1.95,0.423,-0.327
CCGACTGGGGGAGAAAGGTTACCATACCATCCGG,2.12,2.37,1.74,-0.115,2.39,1.84,0.416,0.562

Sequence,PBM binding z-score [1],PBM binding z-score [2],PBM binding z-score [3],PBM binding z-score [4],PBM binding z-score [5],PBM binding z-score [6],PBM binding z-score [7],PBM binding z-score [8]
ACTATTAGTTGAGACGAGGGCAAACGATAGGTTG,0.968,0.74,0.778,0.626,0.323,2.42,0.104,1.39
ACTCGTAGGACAAAGGTCAGAGCTACGCCAGTGA,4.29,5.58,4.82,1.14,5.3,2.92,0.244,0.657
CTCGTAAGGTCGTGCTCAGGTGAGTATACCAAAC,2.05,3.84,2.77,2.39,2.68,4.18,2.99,1.5
CCTCGGGGGACAGAAGGTCAGAGCTGTCCGCTTT,3.57,4.6,4.23,0.388,2.83,3.31,0.175,0.0933
GCACCAAGGTGAATAGGTCGTTGATGAGTAGGCG,1.77,2.42,1.1,0.00127,1.77,1.63,0.229,-0.0787
GCTTGTAGATTAAGGTTAAGAAAGACTAAGCTAA,0.241,0.49,0.267,0.113,0.645,2.08,0.778,-0.232
AGTCAAAGTTCATCTAGGTAACTTAAGATATGCT,3.54,5.3,5.5,4.71,4.34,3.05,0.221,5.32
GCTATTAGTTGAAAGGGCAACCCAATGATTCTCG,1.98,1.31,1.34,1.09,1.3,0.458,-0.122,0.235
TCATATAGGTAAATGCTAGGTGAAACTCCGATCT,0.638,0.657,0.3,1.3,0.917,1.65,0.67,0.32
TCTGCTAGGTCAGTTGCTCAGCTAACGAGCTGCC,1.89,2.18,3.06,0.567,0.527,1.01,-0.484,-0.87
TCTTGTAGCTCAAAGGTTAAGAAAGCCGAAGCCT,1.26,1.16,0.435,0.364,1.82,1.05,-0.771,-0.151
AGTCAAAGTTCAGGACGAGGTAACGTAAAGCACG,3.25,4.81,4.53,2.83,2.9,3.87,1.81,2.08
TCATATCGGTAAAAGGTGAAAGTCGGTGTGGTAA,2.12,1.68,0.807,1.6,2.29,1.4,0.504,0.635
CCTACAGGGCCACGAAAGGTCATTGATTCAGTGA,5.01,5.13,5.03,0.833,5.27,4.25,0.829,2.2
TAGCCTACGTCAGATCGGGCCAGTATACGCTATA,-0.763,-0.503,-0.517,-0.801,-0.569,0.901,-0.732,-0.727
ATATGTAGGTTGTCGGGTCATTCAGTTTGCGCAT,2.51,2.24,1.66,1.31,2.44,3.2,3.12,4.2
TTTCCAAGGTGAGCTGAGGTCGTTGATCCAACTC,1.73,1.51,1.2,0.414,1.59,4.61,2.71,2.61
GCTCGGAGGACAAGGTCAGAGCATTGTCCGTAGA,3.1,3.37,3.72,0.0327,2.61,2.87,1.51,0.838
GCTCGGAGGACAAAGTCAGAGCTTTGTCCGTAGA,-0.0434,-0.436,-0.0287,-0.569,-0.989,0.05,-0.629,-0.348

# Source: the supplement of paper PMC6555819
